In all, about 400,000 compounds went through this assay and about 2,100 (0.53%) were called active. About 14% were inconclusive and are not listed. No rule for the calls is given here. What follows is part of a selection rich in actives, with near analogues and random picks from the rest.
The compounds below were run against Ataxin-2 (Homo sapiens) (UniProt Q99700) (assay: qHTS for Inhibitors of ATXN expression.).
Format: functional

Ataxin-2 (Homo sapiens), sequence (Q99700 whole entry): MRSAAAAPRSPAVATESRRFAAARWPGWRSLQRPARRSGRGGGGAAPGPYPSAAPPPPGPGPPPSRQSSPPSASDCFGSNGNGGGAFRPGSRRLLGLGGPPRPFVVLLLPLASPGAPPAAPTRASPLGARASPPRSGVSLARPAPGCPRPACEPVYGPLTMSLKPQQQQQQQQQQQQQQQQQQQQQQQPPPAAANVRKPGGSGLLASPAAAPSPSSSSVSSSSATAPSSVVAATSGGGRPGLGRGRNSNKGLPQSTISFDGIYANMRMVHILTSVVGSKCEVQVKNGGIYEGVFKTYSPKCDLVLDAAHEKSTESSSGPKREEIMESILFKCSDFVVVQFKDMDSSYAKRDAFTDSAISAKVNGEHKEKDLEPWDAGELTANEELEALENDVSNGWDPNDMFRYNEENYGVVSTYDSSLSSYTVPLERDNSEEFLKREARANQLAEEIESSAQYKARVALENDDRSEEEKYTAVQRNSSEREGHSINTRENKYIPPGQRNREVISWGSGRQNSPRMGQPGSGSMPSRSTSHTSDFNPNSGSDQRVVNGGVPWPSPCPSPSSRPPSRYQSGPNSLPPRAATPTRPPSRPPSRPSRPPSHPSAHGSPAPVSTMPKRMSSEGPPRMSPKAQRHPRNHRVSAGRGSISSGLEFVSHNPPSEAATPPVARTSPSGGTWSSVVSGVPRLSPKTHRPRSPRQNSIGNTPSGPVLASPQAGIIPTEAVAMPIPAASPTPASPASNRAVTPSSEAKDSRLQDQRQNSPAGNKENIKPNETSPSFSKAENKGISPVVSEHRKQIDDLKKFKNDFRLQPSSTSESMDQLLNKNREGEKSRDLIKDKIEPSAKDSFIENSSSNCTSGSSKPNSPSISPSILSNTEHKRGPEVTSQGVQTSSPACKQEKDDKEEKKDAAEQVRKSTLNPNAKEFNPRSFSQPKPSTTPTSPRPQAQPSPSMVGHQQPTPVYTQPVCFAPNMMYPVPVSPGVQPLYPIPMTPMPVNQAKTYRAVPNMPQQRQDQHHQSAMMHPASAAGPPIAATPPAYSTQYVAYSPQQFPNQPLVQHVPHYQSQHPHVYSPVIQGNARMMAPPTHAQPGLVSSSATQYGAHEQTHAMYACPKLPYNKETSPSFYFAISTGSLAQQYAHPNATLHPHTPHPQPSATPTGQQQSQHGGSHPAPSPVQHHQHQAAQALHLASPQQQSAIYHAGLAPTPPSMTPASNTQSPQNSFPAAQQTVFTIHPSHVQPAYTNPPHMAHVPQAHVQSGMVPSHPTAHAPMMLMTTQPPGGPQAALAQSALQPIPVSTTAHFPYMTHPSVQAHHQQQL

Structure (SMILES)	Potency
Clc1cccc(Nc2nc(-c3ccncc3)cs2)c1	inactive
c1ccc(C(c2cccs2)c2c[nH]c3ccccc23)cc1 (stereo unspecified)	39.8 µM (active)
O=c1c2cc(NC(=S)N3CCC(N4CCCCC4)CC3)ccc2nc2n1CCCCC2	inactive
CC1CCN(c2nc(Cl)nc(Nc3ccc([N+](=O)[O-])cc3)n2)CC1	39.8 µM (active)
N#C/C(=C/c1ccc(F)cc1)c1nnc(NC(=O)c2ccccc2)s1	inactive
Cc1ccc(-n2nc(C)c(C(=O)NCCCN3CCN(c4ccc(F)cc4)CC3)c2-n2cccc2)cc1	25.1 µM (active)
CSc1ccccc1C(=O)NCc1nc(-c2cccc(NC(=O)c3ccoc3C)c2)oc1C	25.1 µM (active)
O=c1cc(N2CCCCC2)c(-c2ccccc2)nn1Cc1ccccc1	inactive
CCOC(=O)c1ccc(NS(=O)(=O)c2c(C)n(C)c(=O)n(C)c2=O)cc1	inactive
CC(C)(C)c1ccc(C(=O)N2CCC(=O)N([C@H](COCc3ccccc3)Cc3ccccc3)CC2)cc1	35.5 µM (active)
N#CC1=C(N)Oc2cc(O)c(Cl)cc2C1c1cccnc1 (stereo unspecified)	inactive
Cc1ccccc1C1N=C2Oc3ccccc3C=C2C(=O)N1 (stereo unspecified)	inactive
COc1cccc(Cn2c(=O)c3ccccc3n3nc(C)cc23)c1	inactive
CCCCNC(=O)C1(NC(=O)Nc2ccccc2)CCCCC1	inactive
CCCCc1c(-c2ccc(OC)cc2)ncn1CCc1ccccc1OC	39.8 µM (active)
COc1ccccc1/C=[N+](\[O-])C1SC(=S)N(C)C1(C)C (stereo unspecified)	inactive
CN(C)c1ccc(/C=N/N(CCO)C2=NS(=O)(=O)c3ccccc32)cc1	inactive
Cc1cc(C(=O)CCl)c(C)n1CC1COc2ccccc2O1 (stereo unspecified)	26.7 µM (active)
CCOC(=O)C(CC)Sc1ccc2nnc(-c3cccnc3)n2n1 (stereo unspecified)	inactive
CS(=O)(=O)c1ccc(C(=O)OCc2nnc(-c3ccc(Cl)cc3)o2)cc1[N+](=O)[O-]	28.2 µM (active)
CNc1nc(-c2ccccc2)cc(-c2ccccc2)n1	inactive
Cc1ccc(-c2nnc(NC3CCCCC3)c3ccccc23)cc1S(=O)(=O)N1CCN(C)CC1	11.2 µM (active)
CCOC(=O)C1CCN(Cc2ccc3ccccc3c2)CC1	inactive
Cc1ccc2nc3c(cc(C(=O)NC4CCCC4)c(=N)n3C3CCCCC3)c(=O)n2c1	inactive
CC(NC(=O)C12CC3CC(CC(C3)C1)C2)C(=O)N/N=C/C1=C(N2CCOCC2)C(=C\c2ccccc2)/CC1 (stereo unspecified)	inactive
Cc1cc(-c2ccnc(-n3ncc(C(=O)NC(C)(C)CO)c3C3CC3)n2)c(C)s1	inactive

Structure (SMILES)	Potency
CCOC(=O)/C(=C/c1ccc(N2CCC(c3ccccc3)=N2)cc1)C(C)=O	inactive
Nc1nc(N)c2ncc(C(=O)CCc3ccccc3)nc2n1	inactive
N#Cc1ccc(NC(=O)CSc2nc3nc(O)cc(O)c3s2)cc1	inactive
CCOC(=O)c1cnc(-c2ccccc2O)nc1Cl	inactive
C(=N\NC1=NCCN1)/c1ccncc1	inactive
Cc1cc(C(F)(F)F)c(C#N)c(SCC(=O)Nc2nc3cc(Br)ccc3s2)n1	inactive
CCCCNC(=O)COC(=O)c1c2c(nc3ccccc13)/C(=C/c1cccs1)CC2	inactive
O=C(OCCOc1ccccc1Cl)c1cc(S(=O)(=O)N2CCCCC2)ccc1N1CCOCC1	inactive
Cc1cc2oc(=O)cc(Cn3ncc(Cl)c(Cl)c3=O)c2cc1Cl	39.8 µM (active)
O=c1oc2ccccc2cc1-c1nc2c(s1)CCCC2	inactive
COc1ccc(C(=O)C2CCCN(C(=O)c3csc(SC)n3)C2)cc1F (stereo unspecified)	inactive
COc1ccc(OC)c(-c2noc(CSc3nnc(Cc4ccccc4)n3-c3cccc(C)c3)n2)c1	22.4 µM (active)
CCN(CC)c1ccc2cc(C(N)=O)c(=O)oc2c1	inactive
CCCn1nnc(NC(=S)NC(=O)c2ccccc2OC)n1	inactive
O=C(CN1C(=O)NC2(CCCC2)C1=O)Oc1ccc2ccc(=O)oc2c1	inactive
COc1ccc(C(C(=O)NC2CCCC2)N(C(=O)c2ccco2)c2cc3c(cc2C(C)=O)OCO3)cc1 (stereo unspecified)	inactive
Cc1cc(/C=C(\C#N)C(=O)NCc2cccs2)c(C)[nH]1	inactive
COc1ccccc1NC(=O)C1=C(C)Nc2nc(SCc3ccccc3)nn2C1c1cccc(O)c1 (stereo unspecified)	31.6 µM (active)
Cc1cc(OC(C)C(=O)NC2CC(C)(C)NC(C)(C)C2)c2c(C)c(C)c(=O)oc2c1 (stereo unspecified)	inactive
COCCNc1nnc(SCC(=O)Nc2cc(C)on2)s1	inactive
COCCNc1nc2c(-c3cccc(C(F)(F)F)c3)nnn2c2ccccc12	inactive
CC(=O)c1c(COC(=O)c2ccc(C)cc2)nc2ccccc2[n+]1[O-]	inactive
CC(C)N1C/C(=C/c2ccsc2)C(=O)/C(=C/c2ccsc2)C1	39.8 µM (active)
O=C(Nc1ccc(Cl)cn1)c1ccccc1SCc1ccccc1	inactive
O=C(CN1C(=O)c2cccc3cccc1c23)Nc1ccccc1	inactive
COc1ccc(-c2nc3ccc(C)cn3c2Cc2ccc(C)cc2)cc1OC	20 µM (active)

Structure (SMILES)	Potency
CN(C)c1ccc(/C=C/c2cccc[n+]2[O-])cc1	inactive
CCOC(=O)c1sc2c(c1C)C(c1cccs1)C1=C(O)CCCC1=N2 (stereo unspecified)	inactive
Nc1c(S(=O)(=O)c2ccccc2)c2nc3ccccc3nc2n1C1CC1	inactive
Clc1ccc(-c2nc(N3CCOCC3)nc3ccccc23)cc1	inactive
COc1ccc(-c2c(C)c3ccc(O)c(CN4CCCCC4)c3oc2=O)cc1OC	inactive
Cc1c(Cl)cccc1NC(=O)C1CCCN(C(=O)c2cnn(-c3ccccc3)c2-n2cccc2)C1 (stereo unspecified)	39.8 µM (active)
COc1cccc2c1C(=O)c1c(O)c3c(c(O)c1C2=O)C[C@](O)(C(C)=O)C[C@H]3O[C@@H]1C[C@H](N)[C@H](O)[C@H](C)O1	1 µM (active)
CCN(C(=O)Cc1c(C(=O)O)n(CC)c2ccccc12)c1ccccc1C	inactive
O=C(c1ccccc1)c1ccc2cc(O)ccc2c1	inactive
Cc1c(Cc2ccccc2)c(=O)oc2c(CN(C)C)c(O)c(Cl)cc12	inactive
O=c1nc2ccc(Cl)cn2c2ccc(S(=O)(=O)N3CCOCC3)cc12	inactive
CCOC(=O)N1CCN(C(=O)c2cc3cc(C)ccc3[nH]2)CC1	inactive
CCCc1sc(N/N=C/c2ccccn2)nc1-c1ccc(Br)cc1	17.8 µM (active)
COc1ccccc1-c1ccc(SCc2cccc(F)c2)nn1	inactive
Cc1ccccc1N(C(=O)c1snc(C(N)=O)c1N)C(C(=O)NCC1CCCO1)c1ccc(F)cc1 (stereo unspecified)	inactive
Cc1cccc(/C=N/NC(=O)c2cc(Br)ccc2O)n1	inactive
COc1ccc(C(NC(=O)C2CCN(CCOc3ccc(Cl)cc3Cl)CC2)c2ccccc2C)cn1 (stereo unspecified)	31.6 µM (active)
COCCn1c(=N)c(C(=O)NC(C)c2ccccc2)cc2c(=O)n3cc(C)ccc3nc21 (stereo unspecified)	inactive
CCOC(=O)C1C(=O)C=C(c2ccc(NS(C)(=O)=O)cc2)CC1c1ccco1 (stereo unspecified)	inactive
COc1cc(S(=O)(=O)Nc2ccc3c(c2)C(=O)N(C)C3=O)ccc1NC(C)=O	inactive
CN(C)S(=O)(=O)c1ccc2oc(SCC(=O)c3c(N)n(C4CC4)c(=O)[nH]c3=O)nc2c1	inactive
Cc1ccc2c(Cl)cc(Cl)c(OCC(=O)NC(C)(C)C)c2n1	inactive
Cc1c(C(=O)Cc2ccccc2)n(C)c2ccccc12	inactive
Cc1ccc(NC(=O)c2[nH]cnc2C(=O)NCCCCCNC(=O)OC(C)(C)C)cc1	39.8 µM (active)
OC1(c2ccc(F)cc2)CCN(Cc2cccnc2)CC1	inactive
COc1cccc(N=Nc2ccc3cccnc3c2O)c1	11.2 µM (active)

Structure (SMILES)	Potency
O=C(CCl)N1CCCC1c1ccc2c(c1)OCCO2 (stereo unspecified)	35.5 µM (active)
CC[C@]1(c2ccccc2OC)ON(c2ccccc2C(F)(F)F)C1=O	35.5 µM (active)
O=C1S/C(=C\c2ccc(O)c([N+](=O)[O-])c2)C(=O)N1c1ccccc1Cl	33.6 µM (active)
Cc1ccc(NC(=S)N/N=C/c2ccc([N+](=O)[O-])s2)cc1	39.8 µM (active)
Cc1ccc2oc(C(=O)NCC(c3ccc(Cl)cc3)N3CCOCC3)c(C)c2c1 (stereo unspecified)	39.8 µM (active)
C=CCC1=C/C(=C\c2c(N)n3nc(CC(=O)N4CCCC4)sc3nc2=O)C=C(OC)C1=O	inactive
Cc1cc(NCCCOC(C)C)n2c(nc3ccccc32)c1C#N	inactive
Cc1ccc(C2=CC(c3c(F)cccc3Cl)n3ncnc3N2)cc1C (stereo unspecified)	inactive
COc1ccc(-c2nc3c(-c4ccccc4)cnn3cc2C)cc1F	inactive
COc1cccc(C(=O)NCCn2ccc3ccccc32)c1	inactive
CC(C)c1cc(NCc2ccccn2)n2c(nc3ccccc32)c1C#N	inactive
O=C(O)c1ccc(S(=O)(=O)N2CCC(NC(=O)C3CCCCC3)CC2)cc1	inactive
Cc1ccc2c(c1)[nH]c1c(N3CCN(Cc4ccccc4)CC3)ncnc12	11.2 µM (active)
Cn1cc(/C=C2\SC(=S)N(NC(=O)c3ccccc3)C2=O)c2ccccc21	inactive
CCCn1c(SCC(=O)NCCCN2CCCC2=O)nc2ccccc2c1=O	inactive
O=C(N/N=C/c1ccc(N2CCOCC2)cc1)c1ccccc1NS(=O)(=O)c1cccs1	inactive
Clc1ccc(/C=C/c2ncc3ccccn23)cc1	inactive
C=C(C(=O)c1ccccc1)C(c1ccccc1)C(C)C(=O)c1ccccc1 (stereo unspecified)	31.6 µM (active)
C=C(C)COc1ccc(-c2nc(N)ncc2-c2ccc(Cl)cc2)c(O)c1	39.8 µM (active)
CCOC(=O)N1CCC(NC(=O)c2cc(C(=O)Nc3ccc(F)cc3F)ccc2CO)CC1	inactive
COc1ccccc1[C@H]1C(c2cccc(Cl)c2)=NN(c2ccccc2)[C@@H]1CO	inactive
O=C(CCl)N1CCN(S(=O)(=O)c2ccc3c(c2)CCC3)CC1	8.91 µM (active)
O=C(C#Cc1ccccc1)c1cccc([N+](=O)[O-])c1	17.8 µM (active)

From ChEMBL document CHEMBL1201862, “PubChem BioAssay data set” (2004)
